Test results from article PMC12670160, “A drug-repurposing screen of FDA- and EMA-approved drugs identifies two NF-κB inhibitors active against eumycetoma” (Journal of Antimicrobial Chemotherapy, 2025).
Structures can show the parent of a compound that is named as a salt. Where two headings read alike, the source gives them in different places. The campaign covered roughly 5,300 compounds. About 130 (2.5%) showed an effect of 50% or more. What follows is part of a selection rich in strong results, with near analogues and random picks from the rest. Peptide text beside a SMILES is read from it.

Tested on: M. mycetomatis strain mm55
Details: primary screen, metabolic activity vs growth control, 96 h, 2 µM, inhibitor

Row | SMILES | % viability [%] | % viability (Madurella mycetomatis metabolic activity at 2µM (%)) [%]
1 | Nc1ccc(O)c(C(=O)O)c1 [ONC0002803, mesalamine lialda] | 82.25 | –
2 | CN1C(=O)C(Cc2c[nH]c3ccccc23)NC1=S (stereo not shown) [ONC0003684, necrostatin1] | 40.84 | –
3 | CC[C@H](c1ccc(O)cc1)[C@@H](CC)c1ccc(O)cc1 [ONC0003849, hexestrol] | 49.29 | –
4 | CS(=O)(=O)c1ccc(-c2cn3ccccc3n2)cc1 [ONC0002352, zolimidine] | 42.05 | –
5 | Cc1cc(-c2ccc(/N=N/c3ccc4c(S(=O)(=O)O)cc(S(=O)(=O)O)c(N)c4c3O)c(C)c2)ccc1/N=N/c1ccc2c(S(=O)(=O)O)cc(S(=O)(=O)O)c(N)c2c1O [ONC0003296, evans blue] | 49.05 | –
6 | CC/C=C\C/C=C\C/C=C/C/C=C\C/C=C\C/C=C\CCC(=O)OCC [ONC0002811] | 151.6 | –
7 | CCOC(=O)Nc1c[n+](N2CCOCC2)no1 [ONC0000636, molsidomine] | 75.33 | –
8 | O=C(NCc1cccc(O)c1)Nc1nc(-c2ccncc2)cs1 [ONC0005121, rki1447] | – | 69.4
9 | CCc1cc(-c2n[nH]c(C)c2-c2ccc3c(c2)OCCO3)c(O)cc1O [ONC0003616, cct018159] | 49.48 | –
10 | C#C[C@]1(O)CC[C@H]2[C@@H]3CCC4=CC(=NO)CC[C@@H]4[C@H]3CC[C@@]21CC (mixture of isomers) [ONC0000953, norgestimate metabolite norelgestromin] | 67.65 | –
11 | CCCCN1[C@@H]2CC[C@H]1C[C@@H](OC(c1ccc(F)cc1)c1ccc(F)cc1)C2 [ONC0003046, jhw007] | 64.39 | –
12 | CC(CNC1CCCCC1)OC(=O)c1ccccc1 (stereo not shown) [ONC0002941, hexylcaine] | 55.94 | –
13 | CC/C(=C(\c1ccc(O)cc1)c1ccc(OCCNC)cc1)c1ccccc1 [ONC0004522, endoxifen hcl] | 48.7 | –
14 | CC[C@@]1(C2O[C@@H](C3O[C@@](O)(CO)[C@H](C)C[C@@H]3C)C[C@@H]2C)CC[C@H]([C@]2(C)CC[C@]3(C[C@H](O)[C@@H](C)[C@@H]([C@@H](C)[C@@H](OC)[C@H](C)C(=O)O)O3)O2)O1 (stereo partly shown) [ONC0004087, monensin sodium] | 133.1 | –
15 | N[C@@H](CC(=O)O)C(=O)O [ONC0005584, lasparticacid] | 67.27 | –
16 | O=C1c2ccccc2-c2c(NCCc3ccccc3)c(=O)[nH]c3cccc1c23 [ONC0001816, brd7389] | 84.69 | –
17 | Nc1ccn([C@@H]2O[C@@](CO)(CCl)[C@@H](O)[C@H]2F)c(=O)n1 [ONC0000939, als8112] | 44.91 | –
18 | CC(C)NCC(O)c1ccc(N)c(C#N)c1 (stereo not shown) [ONC0003014, cimaterol] | 76.31 | –
19 | CC(=O)Nc1ccc(C(=O)NC(C)(C)C)cc1 [ONC0002880] | 98.46 | –
20 | CNCCN(C)Cc1c[nH]nc1-c1ccc(O[C@H]2C[C@H](OCCC3CCOCC3)C2)cc1.Cl [ONC0000962, epz020411 hydrochloride] | 79.33 | –
21 | Cn1cnc(=N)c2nc[nH]c21 [ONC0004721, 3methyladenine 3ma] | 115.8 | –

Row | SMILES | % viability [%] | % viability (Madurella mycetomatis metabolic activity at 2µM (%)) [%]
22 | CN1CCOC(c2ccccc2)c2ccccc2C1 (stereo not shown) [ONC0000697, nefopam] | 116 | –
23 | CCCCOc1ccc(C(=O)Nc2ccc(F)cc2F)cc1 [ONC0005047, vu 0357121 vu 0357121 vu 0357121] | 78.07 | –
24 | N#C/C(=C1/SCC(c2ccccc2Cl)S1)n1ccnc1 (stereo not drawn) [Lanoconazole] | 3.92 | –
25 | Cc1nnc(C(C)C)n1[C@@H]1C[C@H]2CC[C@@H](C1)N2CC[C@H](NC(=O)C1CCC(F)(F)CC1)c1ccccc1 [ONC0004641, maraviroc] | 78.39 | –
26 | C=C1c2cccc(O)c2C(=O)C2C(=O)[C@]3(O)C(=O)C(C(N)=O)C(=O)[C@@H](N(C)C)[C@@H]3[C@@H](O)[C@H]12 (stereo partly shown) [ONC0000687, methacycline hydrochloride] | 124.6 | –
27 | Cc1ccc(S(=O)(=O)/C=C/C#N)cc1 [bay117082] | 112.1 | –
28 | COc1cc2c(c(OC)c1OC)-c1c(cc3c(c1OC)OCO3)C[C@H](C)[C@@H](C)C2 [ONC0005204, schisandrin b] | 87.3 | –
29 | C/C(=N\NC(=S)N1CCC1)c1ccccn1 [nsc319726] | 6.057 | –
30 | NC(=O)[C@H]1CCS[C@@H]2C[C@]3(CCCN3C(=O)Cc3ccc(NC(=O)COc4ccc(Cl)cc4Cl)cc3)C(=O)N12 [ONC0001082, st 2825] | 47.43 | –
31 | C[C@@]1(c2nc3c(C(N)=O)cccc3[nH]2)CCCN1 [ONC0004676, abt888 veliparib] | 121 | –
32 | CN(C)C/C=C/C(=O)Nc1ccc(C(=O)Nc2cccc(Nc3ncc(Cl)c(-c4c[nH]c5ccccc45)n3)c2)cc1 [ONC0002074, thz1] | 55.81 | –
33 | CC(C)(C)c1cc(C=C(C#N)C#N)cc(Br)c1O [ONC0004740, ag1024] | 105.8 | –
34 | Nc1nc2c(ncn2[C@@H]2O[C@H](CO)[C@@H](O)[C@H]2O)c(=S)[nH]1 [ONC0004689, thioguanosine] | 121.6 | –
35 | O=C(O)c1ccccc1 [ONC0003100, benzoic acid] | 90.48 | –
36 | CCCN1CCC[C@H](c2cccc(O)c2)C1 [ONC0002744, r33hydroxyphenylnpropylpiperidine hydrochloride] | 58.06 | –
37 | CCNC(=O)c1[nH]nc(-c2cc(Cl)c(O)cc2O)c1-c1ccc(OC)cc1 [ONC0005116, ver49009] | 88.78 | –
38 | CCOC(=O)c1c2c3c(cccc3[nH]c1=O)C(=O)c1ccccc1-2 [ONC0001061, nqdi1] | 43.7 | –
39 | CCOc1cccc(NC(=O)c2ccc(N3CCCC3)c(C(F)(F)F)c2)c1 [ONC0001854, epptb] | 85.67 | –
40 | CC(C)CC1NC(=O)C(C(C)C)NC(=O)C2CCCN2C(=O)C(CC(=O)O)NC(=O)C(Cc2c[nH]c3ccccc23)NC1=O (stereo not shown) [ONC0004583, bq123] (cyclo(DPVLW); configuration not given here) | 106.9 | –
41 | CC(C)(O)c1ccn2c(-c3ccc(F)c(-c4ccc(F)cc4C#N)c3)cnc2c1F [ONC0001920, tp003] | 78.09 | –
42 | COC(=O)Nc1nc2ccc([S+]([O-])c3ccccc3)cc2[nH]1 (stereo not drawn) [ONC0004180, oxfendazole] | 72.44 | –

Row | SMILES | % viability [%] | % viability (Madurella mycetomatis metabolic activity at 2µM (%)) [%]
43 | CSC[C@H](N)C(=O)O [ONC0003388, smethylcysteine] | 83.56 | –
44 | Cc1ccc(Cl)c(OCC(O)CNC(C)C)c1 (stereo not shown) [ONC0003711, 12chloro5methylphenoxy3isopropylamino2propanol] | 103 | –
45 | CCNCCS(=O)(=O)NC[C@@]1(c2ccccc2)SC(NC(=O)C(C)(C)C)=NN1C(=O)C(C)(C)C [ONC0000804, litronesib] | 77.28 | –
46 | O=C(Nc1ccc(C(O)(C(F)(F)F)C(F)(F)F)cc1)c1ccc(C(F)(F)F)cc1 [ONC0000412, sr1078] | 46.34 | –
47 | CC(=O)OC[C@H](N)C(=O)O.Cl [ONC0000420, oacetyllserine hcl] | 77.43 | –
48 | CCOc1ccc2nc(SCCN3CCOCC3)[nH]c2c1 [ONC0001849, fabomotizole hydrochloride] | 108.3 | –
49 | O=C(O)c1ccccn1 [ONC0003765, picolinicacid] | 105.8 | –
50 | [2H]C([2H])([2H])C(O)(CCO[C@@H](C)[C@H]1CC[C@H]2/C(=C/C=C3/C[C@@H](O)C[C@H](O)C3=C)CCC[C@]12C)C([2H])([2H])[2H] [ONC0001868, maxacalcitol] | 112.3 | –
51 | NC(C(=O)O)c1ccc(C(=O)O)c(O)c1 (stereo not drawn) [ONC0002596, 4carboxy3hydroxyphenylglyciners] | 58.45 | –
52 | CO[C@H]1/C=C/O[C@@]2(C)Oc3c(C)c(O)c4c(O)c(c(/C=N/N5CCN(C6CCCC6)CC5)c(O)c4c3C2=O)NC(=O)/C(C)=C\C=C\[C@H](C)[C@H](O)[C@@H](C)[C@@H](O)[C@@H](C)[C@H](OC(C)=O)[C@@H]1C [ONC0002002, rifapentine] | 77.39 | –
53 | O=S(=O)(NCCCCCCc1ccccc1)c1cccc2c(Cl)cccc12 [ONC0002705, sc9] | 87.04 | –
54 | Cc1cc(C(=CNc2ccc(Cl)cc2)C(=O)Nc2ccc(Cl)cc2)on1 [ONC0000028, ccmi] | 80.11 | –
55 | CCOC(=O)c1ccc(N)cc1 [ONC0003279, benzocaine] | 69.74 | –
56 | CC(C)=CCC[C@](C)(O[C@@H]1O[C@H](CO)[C@@H](O)[C@H](O)[C@H]1O)[C@H]1CC[C@]2(C)[C@@H]1[C@H](O)C[C@@H]1[C@@]3(C)CC[C@H](O)C(C)(C)[C@@H]3CC[C@]12C [ONC0002211, ginsenoside ck] | 95.28 | –
57 | C[C@@H](NCCc1ccc(O)cc1)[C@@H](O)c1ccc(O)cc1 (racemic) [ONC0000689, ritodrine hydrochloride] | 122.8 | –
58 | C[C@@H](O[C@H]1OCCN(Cc2nc(O)n(P(=O)(O)O)n2)[C@H]1c1ccc(F)cc1)c1cc(C(F)(F)F)cc(C(F)(F)F)c1 [ONC0004322, fosaprepitant dimeglumine salt] | 108.4 | –
59 | CCCCCCCCCCCCCCOS(=O)(=O)O [ONC0003317, sodium tetradecyl sulfate] | 84.61 | –
60 | CC/C(=C(\c1ccccc1)c1ccc(OCCN(C)C)cc1)c1ccccc1 [ONC0000595, tamoxifen citrate] | 106.5 | –
61 | CC(C)(C)c1ccc(C(=O)Nc2cn3cc(-n4ccnc4)ccc3n2)cc1 [ONC0000079, tcask10] | 88.09 | –
